Six1-Eya2 blk: blocks human Six1 binding to Eya2; 360,000 compounds, 0.56% hits; AID 651725; activity change, % (concentration not given with the values); AlphaScreen GST-Six1/His-Eya2 binding, biochemical; stronger effect = lower value; Q15475+O00167; in the data active means activity change below about -65%; inconclusive means mostly about -30% to -63%
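Compounds are tested against tagged Six1 and Eya2 proteins bridged by glutathione donor and nickel acceptor beads; after a one-hour incubation at 37 °C without light, AlphaScreen emission is recorded.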
IL1B secr inh: blocks inflammasome-driven IL-1 beta release. THP-1 LPS/ATP IL-1B secretion, AlphaLISA, 16 h; stronger effect = lower value. activity change, % at 57.5 µM. 360,000 compounds, 4.7% hits; in the data active means activity change below about -50%; inconclusive means mostly about -30% to -49%
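Secreted IL-1B measured by AlphaLISA bead assay after 16 h compound exposure of THP-1 cells; compounds (final up to 57.5 uM) added 1 h before LPS (250 ng/mL) and ATP (1.25 mM) stimulation; lower signal means less secretion.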
TDP1 inh: blocks human tyrosyl-DNA phosphodiesterase 1. Q9NUW8. AID 485290. recombinant TDP1, AlphaScreen DNA substrate cleavage. Potency, µM (highest dose often 130 µM), most hits filed as inhibitors. 350,000 compounds, 0.28% hits; further: nearly all actives have a fitted effect of over 40% in size
Target sequence (Q9NUW8 whole entry, looked up): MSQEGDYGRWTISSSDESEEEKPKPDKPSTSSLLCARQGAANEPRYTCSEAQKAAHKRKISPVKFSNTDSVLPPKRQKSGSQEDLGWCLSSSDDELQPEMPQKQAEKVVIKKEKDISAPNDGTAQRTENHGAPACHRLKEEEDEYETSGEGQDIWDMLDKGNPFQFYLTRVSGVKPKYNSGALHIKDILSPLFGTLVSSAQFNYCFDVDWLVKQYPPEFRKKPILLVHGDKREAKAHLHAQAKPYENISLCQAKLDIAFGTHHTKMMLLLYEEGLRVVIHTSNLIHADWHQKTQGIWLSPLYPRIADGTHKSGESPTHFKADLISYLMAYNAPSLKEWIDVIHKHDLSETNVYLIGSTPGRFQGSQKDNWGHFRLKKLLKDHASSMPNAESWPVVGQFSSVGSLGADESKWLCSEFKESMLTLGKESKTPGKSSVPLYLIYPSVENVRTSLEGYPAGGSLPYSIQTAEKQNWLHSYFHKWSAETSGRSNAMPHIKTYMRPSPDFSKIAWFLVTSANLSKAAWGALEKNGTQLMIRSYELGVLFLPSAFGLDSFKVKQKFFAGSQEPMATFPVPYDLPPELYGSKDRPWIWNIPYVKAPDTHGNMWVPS
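E. coli-derived human Tdp1, 1 nM final. Cpd preinc 15 min RT; substrate 15 nM final, 5 min RT; AS bead mix 10 ug/ml final, 10 min RT. Signal loss = tyrosine-FITC cleavage. No-enzyme wells = max signal.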
TDP1 cell noCPT: qHTS for Inhibitors of human tyrosyl-DNA phosphodiesterase 1 (TDP1): qHTS in cells in absence of CPT | AID 686978, 2013 | Potency, µM (titrated, usually from 46.2 µM), usual class: inhibitors | 420,000 compounds, 15% hits | DT40 Tdp1-/- hTDP1 cells, no CPT, ATP luminescence, 48 h; further: nearly all actives have a fitted effect of over 55% in size
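A cellular qHTS used chicken DT40 cells lacking endogenous Tdp1 but carrying stably transfected human TDP1. Compounds were applied without camptothecin, and cell growth kinetics were judged by ATP-dependent luminescence after ≥48 hr.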
CtBP-E1A inh: blocks the CtBP interaction with E1A | AlphaScreen GST-E1A/His-CtBP binding, 1536-well; stronger effect = lower value | AID 651724 | 340,000 compounds, 0.49% hits | activity change, % (test concentration not listed); in the data active means activity change below about -65%; inconclusive means mostly about -30% to -63%
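In 5 uL wells, 23 nL compound meets equimolar GST-E1A and His-CtBP (5X stock 125 nM each) for 2 h, 37 °C. Beads (5X, 50 ug/mL) then 1 h, 37 °C, dark.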
TDP1 cell CPT: growth inhibition of DT40 Tdp1-/-;hTDP1 cells with camptothecin (screen for TDP1 inhibitors); 420,000 compounds, 12% hits; chicken DT40 Tdp1-/-;hTDP1 cells + 20 nM CPT, ATP luminescence, 48 h; Potency, µM (highest dose often 46.2 µM), hits mostly inhibitors; further: nearly all actives have a fitted effect of over 55% in size
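Chicken DT40 Tdp1-/- cells complemented with human TDP1, 400 cells/well, exposed to compounds plus 20 nM camptothecin for at least 48 h at 37 C; viability read as ATP content by CellTiter-Glo luminescence.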
Each line names hits and unclear results; the compound was inactive in the other large screens. Hits are enriched below; roughly 18% of the tested compounds scored in any of these assays. Unless noted, the call rests on the fitted dose curve; in most records, active means well fitted curve in the direction sought with a large enough effect; inconclusive means small, poorly fitted or top-dose-only effect, or another doubt; inactive means no such curve, though single readings can be large; an effect the other way counts as inactive or inconclusive.

O=C(O)c1ccc2ccc3ccccc3c2c1	none (no result: TDP1 inh, CtBP-E1A inh)
CCN(CC(=O)Nc1ccc2c(c1)OCCO2)CC(=O)Nc1ccc(C)c(S(=O)(=O)N(C)C)c1	TDP1 cell noCPT inconclusive
Oc1cccc(Nc2nc(NCC3CCCO3)c3ccccc3n2)c1 (configuration not stated)	TDP1 cell noCPT 15µM, TDP1 cell CPT 16µM (no result: IL1B secr inh)
CC(C)C(=O)Nc1cccc(C(=O)Nc2ccc(S(=O)(=O)Nc3nccs3)cc2)c1	none
Cn1c(N)c(C(=O)CSc2nnc3n2CCCCC3)c(=O)n(C)c1=O	none
O=C1CN(C(=O)c2ccc(Cl)c([N+](=O)[O-])c2)c2ccccc2N1	IL1B secr inh -78.3 (no result: TDP1 inh)
COCc1nnc(NC(=O)CCCOc2ccccc2)s1	none
CC1CCCC(C)N1CCCNC(=O)CN1C(=O)COc2ccc(S(=O)(=O)N3CCOCC3)cc21 (configuration not stated)	none
O=C(CC1SC(=Nc2ccccc2)N(Cc2ccccn2)C1=O)Nc1ccc(Br)cc1 (configuration not stated)	IL1B secr inh inconclusive, TDP1 cell noCPT 10µM, TDP1 cell CPT 16µM
COC(=O)c1ccc2c(c1O)C(=O)c1ccccc1C2=O	Six1-Eya2 blk inconclusive, IL1B secr inh inconclusive, TDP1 cell noCPT 21µM, CtBP-E1A inh inconclusive, TDP1 cell CPT 23µM
COc1cc(NC(=O)CCC2CCCC2)cc(-n2cnnn2)c1	TDP1 cell noCPT inconclusive, TDP1 cell CPT inconclusive
COc1ccc(N2CCN(CC(=O)c3ccc(O)c(C)c3O)CC2)cc1	TDP1 cell noCPT 21µM, TDP1 cell CPT inconclusive (no result: CtBP-E1A inh)
COCC(C)n1c(SCC(=O)NC(=O)Cc2ccccc2)nc2ccccc2c1=O (configuration not stated)	TDP1 cell CPT inconclusive
CC(N)c1csc(Nc2cc(Oc3ccccc3)ncn2)n1 (configuration not stated)	Six1-Eya2 blk inconclusive, IL1B secr inh -65, TDP1 cell noCPT 0.041µM, CtBP-E1A inh -68, TDP1 cell CPT inconclusive (no result: TDP1 inh)
CSCCOC(=O)c1[nH]c2c(c1C)C(=O)CC(c1ccco1)C2 (configuration not stated)	TDP1 inh 13µM, TDP1 cell noCPT 0.82µM, TDP1 cell CPT 0.73µM
O=C(C1CCOC1)N1CCOc2ccc(CN3CCC(Oc4cccnc4)CC3)cc2C1 (configuration not stated)	none (no result: Six1-Eya2 blk, IL1B secr inh, TDP1 inh, CtBP-E1A inh)
CC1CN(C(=O)CSc2cn(CC(=O)N3CCOCC3)c3ccccc23)CC(C)O1 (configuration not stated)	none
CCC(C(=O)NCc1ccc(OC)c(OC)c1)n1nc(C)c2c(C)n(-c3ccc(C)cc3)nc2c1=O (configuration not stated)	TDP1 cell noCPT 23µM, TDP1 cell CPT 16µM (no result: Six1-Eya2 blk, IL1B secr inh, CtBP-E1A inh)
COc1cc(/C=C2/SC(N)=NC2=O)ccc1Oc1ccc([N+](=O)[O-])cc1[N+](=O)[O-]	TDP1 cell noCPT 2.9µM, TDP1 cell CPT 3.3µM
COc1cc(/C=N/N=C2/C(=O)Nc3ccccc32)ccc1O	IL1B secr inh inconclusive
CC(C)c1ccc(S(=O)(=O)c2cn(CC(=O)Nc3ccc(F)cc3)c3ccccc3c2=O)cc1	none (no result: Six1-Eya2 blk, IL1B secr inh, CtBP-E1A inh)
CCOc1c2ccc(C(=O)NCc3ccco3)cc2nn1CCOC	none
Cc1ccccc1C(=O)N1CCN(c2ccc(NC(=O)c3ccco3)cc2Cl)CC1	IL1B secr inh -89, TDP1 cell noCPT 9.2µM, TDP1 cell CPT 15µM
Cc1cccc(N2CCN(CC(=O)NCC3CCCCC3)CC2)c1C	TDP1 cell noCPT inconclusive, TDP1 cell CPT inconclusive
CCOc1ccc2nc(N3CCCC(C(=O)Nc4cc(Cl)c(OC)cc4OC)C3)sc2c1 (configuration not stated)	TDP1 cell noCPT 13µM, TDP1 cell CPT 18µM (no result: Six1-Eya2 blk, IL1B secr inh, CtBP-E1A inh)
COc1ccccc1CNC(=O)CCCCn1c(=O)c2ccccc2n(Cc2c(C)cc(C)cc2C)c1=O	none (no result: Six1-Eya2 blk, IL1B secr inh, CtBP-E1A inh)
CCCCC1Cc2[nH]c(=S)[nH]c(=O)c2C(c2ccc(C(C)C)cc2)O1 (configuration not stated)	TDP1 cell noCPT 23µM, TDP1 cell CPT 16µM (no result: TDP1 inh)
CC1CCC(NC(=O)CCS(=O)(=O)c2ccc3c(c2)NC(=O)CO3)CC1 (configuration not stated)	TDP1 cell CPT inconclusive
COc1cc(CN2CC(=O)N(c3cccc(Cl)c3C)C2=S)cc(OC)c1OC	TDP1 cell noCPT inconclusive, TDP1 cell CPT 23µM (no result: TDP1 inh)
COc1cccc(-c2cc(C(=O)Nc3ccccc3)c3ccccc3n2)c1	TDP1 cell noCPT 6.5µM, TDP1 cell CPT inconclusive (no result: TDP1 inh)
Cc1c(C(=O)N2CCCCCC2)c(S(=O)(=O)NCc2ccccc2)c(C)n1C	none (no result: Six1-Eya2 blk, IL1B secr inh, CtBP-E1A inh)

Bioassay records as filed in PubChem.
